Assay results taken from PMC13541613, “GHT-SELEX demonstrates unexpectedly high intrinsic sequence specificity and complex DNA binding of many human transcription factors”.

Biological target: ZNF721 full-length (Homo sapiens, UniProt Q8TF20-2 1-923)
Assay: HT-SELEX; 20 mM HEPES pH 7, 140 mM KCl, 5 mM NaCl, 1 mM K2HPO4, 2 mM MgSO4, 100 uM EGTA, ZnSO4, 0.1% Tween20; room temperature, 1 h; high values mean tight binding
Settings: protein: ivt; tags: eGFP (N-terminal); dsDNA, one strand shown
Method in brief: (§1)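 Tagged transcription factor, expressed in HEK293 lysate or cell-free extract as a full-length protein or DNA-binding-domain fragment, was held on beads. It bound a randomized 40-base DNA library during 1 h at room temperature in low-stringency HEPES/KCl buffer with Tween20. Eluted DNA went through successive PCR cycles and Illumina sequencing of ~3 million 60 bp reads per sample. A higher relative k-mer count in the selected reads denotes tighter binding.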

ZNF721 full-length, sequence (Q8TF20 other isoform, or with tags, fused parts or gaps): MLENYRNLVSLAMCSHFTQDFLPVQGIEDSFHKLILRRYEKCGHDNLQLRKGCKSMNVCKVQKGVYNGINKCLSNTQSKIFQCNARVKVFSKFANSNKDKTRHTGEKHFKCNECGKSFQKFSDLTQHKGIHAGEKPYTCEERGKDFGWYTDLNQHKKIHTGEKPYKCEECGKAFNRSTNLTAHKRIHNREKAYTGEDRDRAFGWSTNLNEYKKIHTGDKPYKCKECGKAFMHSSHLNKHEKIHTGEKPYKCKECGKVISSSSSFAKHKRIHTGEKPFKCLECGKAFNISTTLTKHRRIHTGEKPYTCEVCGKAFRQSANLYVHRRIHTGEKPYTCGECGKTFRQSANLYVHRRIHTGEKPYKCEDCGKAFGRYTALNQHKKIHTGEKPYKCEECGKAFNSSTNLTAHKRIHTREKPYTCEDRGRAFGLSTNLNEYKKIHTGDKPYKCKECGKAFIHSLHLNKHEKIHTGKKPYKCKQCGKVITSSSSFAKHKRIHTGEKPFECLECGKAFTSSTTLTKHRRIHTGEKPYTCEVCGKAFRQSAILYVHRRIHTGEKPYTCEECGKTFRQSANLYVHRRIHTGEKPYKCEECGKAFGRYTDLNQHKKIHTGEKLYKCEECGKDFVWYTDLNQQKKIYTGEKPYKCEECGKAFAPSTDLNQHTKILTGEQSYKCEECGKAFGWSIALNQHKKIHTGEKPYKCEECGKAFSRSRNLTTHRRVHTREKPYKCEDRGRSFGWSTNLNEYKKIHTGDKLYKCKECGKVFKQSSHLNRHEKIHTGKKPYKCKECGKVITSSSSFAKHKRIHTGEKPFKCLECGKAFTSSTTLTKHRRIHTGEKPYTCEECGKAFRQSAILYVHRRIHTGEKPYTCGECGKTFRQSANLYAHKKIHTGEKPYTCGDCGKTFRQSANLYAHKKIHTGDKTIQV

Row | Sequence | binding signal
1 | CCATCCCCAC | 0.116 relative 10-mer count
2 | CCCCCCACCC | 0.415 relative 10-mer count
3 | CCCCCTCGCC | 0.123 relative 10-mer count
4 | CCCCCACCGC | 0.192 relative 10-mer count
5 | CCCACGCCCC | 0.233 relative 10-mer count
6 | CCCACCCACC | 0.425 relative 10-mer count
7 | TCCCCACCCA | 0.122 relative 10-mer count
8 | AAAGCAGGGT | 0.272 relative 10-mer count
9 | GCCCCCCCCA | 0.107 relative 10-mer count
10 | CCGAAAAAAA | 0.115 relative 10-mer count
11 | CACCCACCCG | 0.132 relative 10-mer count
12 | CCCACCCCAA | 0.151 relative 10-mer count
13 | GGTGGGTGGA | 0.13 relative 10-mer count
14 | CCACCACCAC | 0.19 relative 10-mer count
15 | CCCCGCCGCC | 0.175 relative 10-mer count
16 | CCCCGCCCAC | 0.202 relative 10-mer count
17 | ACCCACCACC | 0.214 relative 10-mer count
18 | AAGCTGCACC | 0.143 relative 10-mer count
19 | TAAAAAAAAA | 0.115 relative 10-mer count
20 | CCCCGCCCCA | 0.196 relative 10-mer count

Row | Sequence | binding signal
21 | AAAAAAGCGC | 0.115 relative 10-mer count
22 | ACCACCCGCC | 0.125 relative 10-mer count
23 | GCCCCCGCCC | 0.146 relative 10-mer count
24 | CCCGCCCCGC | 0.154 relative 10-mer count
25 | ATGTGTATGA | 0.12 relative 10-mer count
26 | CCCCCCACAC | 0.17 relative 10-mer count
27 | AAGCATACCC | 0.253 relative 10-mer count
28 | CTCCACCCCC | 0.178 relative 10-mer count
29 | CGCTTCTTTC | 0.12 relative 10-mer count
30 | CACCCACCCA | 0.192 relative 10-mer count
31 | CCCCGCGCCC | 0.138 relative 10-mer count
32 | CCCTCCCCGC | 0.139 relative 10-mer count
33 | ACCCCACCAC | 0.199 relative 10-mer count
34 | AAAAAGCAGA | 0.107 relative 10-mer count
35 | AGAAAGAAGC | 0.136 relative 10-mer count
36 | CCCCACCGCC | 0.28 relative 10-mer count
37 | ACCCACCCCT | 0.134 relative 10-mer count
38 | CCGCCGCCCC | 0.169 relative 10-mer count
39 | AGGGCGGGGG | 0.14 relative 10-mer count
40 | CCACCAACCC | 0.156 relative 10-mer count

Biological target: ZNF721 DBD1 (Homo sapiens, UniProt Q8TF20-2 29-461)
Sequence (Q8TF20 17-449): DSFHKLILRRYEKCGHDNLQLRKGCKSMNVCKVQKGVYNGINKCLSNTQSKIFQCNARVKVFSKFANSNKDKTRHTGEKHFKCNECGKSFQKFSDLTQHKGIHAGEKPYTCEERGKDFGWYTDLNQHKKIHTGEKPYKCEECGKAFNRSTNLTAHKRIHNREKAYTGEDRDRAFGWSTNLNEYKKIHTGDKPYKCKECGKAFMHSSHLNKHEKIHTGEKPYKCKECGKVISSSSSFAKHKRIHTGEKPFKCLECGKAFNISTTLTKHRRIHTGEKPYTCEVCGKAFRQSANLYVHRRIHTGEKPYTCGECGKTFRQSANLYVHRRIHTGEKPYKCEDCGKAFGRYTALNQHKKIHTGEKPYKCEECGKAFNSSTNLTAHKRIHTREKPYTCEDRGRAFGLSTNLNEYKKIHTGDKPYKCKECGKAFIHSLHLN
Assay: as above
Settings: protein: ivt; tags: eGFP (N-terminal); dsDNA, one strand shown
Method in brief: as §1

Row | Sequence | binding signal
41 | CCATCCCCAC | 0.00537 relative 10-mer count
42 | CCCCCCACCC | 0.0187 relative 10-mer count
43 | CCCCCTCGCC | 0.0061 relative 10-mer count
44 | CCCCCACCGC | 0.00936 relative 10-mer count
45 | CCCACGCCCC | 0.00729 relative 10-mer count
46 | CCCACCCACC | 0.0187 relative 10-mer count
47 | TCCCCACCCA | 0.00495 relative 10-mer count
48 | AAAGCAGGGT | 0.00115 relative 10-mer count
49 | GCCCCCCCCA | 0.00261 relative 10-mer count
50 | CCGAAAAAAA | 0.0118 relative 10-mer count
51 | CACCCACCCG | 0.0039 relative 10-mer count
52 | CCCACCCCAA | 0.00642 relative 10-mer count
53 | GGTGGGTGGA | 0.00615 relative 10-mer count
54 | CCACCACCAC | 0.00688 relative 10-mer count
55 | CCCCGCCGCC | 0.00541 relative 10-mer count
56 | CCCCGCCCAC | 0.00771 relative 10-mer count
57 | ACCCACCACC | 0.0104 relative 10-mer count
58 | AAGCTGCACC | 0.0827 relative 10-mer count
59 | TAAAAAAAAA | 0.0133 relative 10-mer count
60 | CCCCGCCCCA | 0.0067 relative 10-mer count

Row | Sequence | binding signal
61 | AAAAAAGCGC | 0.0212 relative 10-mer count
62 | ACCACCCGCC | 0.00445 relative 10-mer count
63 | GCCCCCGCCC | 0.00527 relative 10-mer count
64 | CCCGCCCCGC | 0.00518 relative 10-mer count
65 | ATGTGTATGA | 0.124 relative 10-mer count
66 | CCCCCCACAC | 0.00656 relative 10-mer count
67 | AAGCATACCC | 0.076 relative 10-mer count
68 | CTCCACCCCC | 0.00812 relative 10-mer count
69 | CGCTTCTTTC | 0.081 relative 10-mer count
70 | CACCCACCCA | 0.00835 relative 10-mer count
71 | CCCCGCGCCC | 0.00482 relative 10-mer count
72 | CCCTCCCCGC | 0.00555 relative 10-mer count
73 | ACCCCACCAC | 0.00738 relative 10-mer count
74 | AAAAAGCAGA | 0.00183 relative 10-mer count
75 | AGAAAGAAGC | 0.0675 relative 10-mer count
76 | CCCCACCGCC | 0.0114 relative 10-mer count
77 | ACCCACCCCT | 0.00541 relative 10-mer count
78 | CCGCCGCCCC | 0.00546 relative 10-mer count
79 | AGGGCGGGGG | 0.0056 relative 10-mer count
80 | CCACCAACCC | 0.0067 relative 10-mer count

Biological target: ZNF721 DBD2 (Homo sapiens, UniProt Q8TF20-2 395-923)
Sequence (Q8TF20 383-911): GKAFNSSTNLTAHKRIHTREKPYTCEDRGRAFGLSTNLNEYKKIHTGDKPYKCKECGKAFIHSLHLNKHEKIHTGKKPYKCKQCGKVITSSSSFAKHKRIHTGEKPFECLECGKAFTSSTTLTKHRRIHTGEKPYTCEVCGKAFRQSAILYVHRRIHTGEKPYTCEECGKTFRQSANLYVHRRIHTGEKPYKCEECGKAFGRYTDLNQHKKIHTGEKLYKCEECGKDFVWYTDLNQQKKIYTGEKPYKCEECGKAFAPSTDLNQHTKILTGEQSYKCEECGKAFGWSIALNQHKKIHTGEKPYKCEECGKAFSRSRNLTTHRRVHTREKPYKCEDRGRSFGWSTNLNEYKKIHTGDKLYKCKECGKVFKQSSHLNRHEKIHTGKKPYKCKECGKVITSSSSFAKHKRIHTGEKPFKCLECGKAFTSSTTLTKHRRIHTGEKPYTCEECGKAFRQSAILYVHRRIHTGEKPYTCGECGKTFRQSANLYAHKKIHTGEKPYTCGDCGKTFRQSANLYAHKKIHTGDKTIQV
Assay: as above
Settings: protein: ivt; tags: eGFP (N-terminal); dsDNA, one strand shown
Method in brief: as §1

Row | Sequence | binding signal
81 | CCATCCCCAC | 0.00372 relative 10-mer count
82 | CCCCCCACCC | 0.0036 relative 10-mer count
83 | CCCCCTCGCC | 0.00288 relative 10-mer count
84 | CCCCCACCGC | 0.00479 relative 10-mer count
85 | CCCACGCCCC | 0.00384 relative 10-mer count
86 | CCCACCCACC | 0.00899 relative 10-mer count
87 | TCCCCACCCA | 0.00431 relative 10-mer count
88 | AAAGCAGGGT | 0.337 relative 10-mer count
89 | GCCCCCCCCA | 0.00348 relative 10-mer count
90 | CCGAAAAAAA | 0.0585 relative 10-mer count
91 | CACCCACCCG | 0.00264 relative 10-mer count
92 | CCCACCCCAA | 0.00575 relative 10-mer count
93 | GGTGGGTGGA | 0.00611 relative 10-mer count
94 | CCACCACCAC | 0.00647 relative 10-mer count
95 | CCCCGCCGCC | 0.0012 relative 10-mer count
96 | CCCCGCCCAC | 0.00407 relative 10-mer count
97 | ACCCACCACC | 0.00791 relative 10-mer count
98 | AAGCTGCACC | 0.0024 relative 10-mer count
99 | TAAAAAAAAA | 0.0464 relative 10-mer count
100 | CCCCGCCCCA | 0.00228 relative 10-mer count

Row | Sequence | binding signal
101 | AAAAAAGCGC | 0.015 relative 10-mer count
102 | ACCACCCGCC | 0.00312 relative 10-mer count
103 | GCCCCCGCCC | 0.00132 relative 10-mer count
104 | CCCGCCCCGC | 0.00144 relative 10-mer count
105 | ATGTGTATGA | 0.0018 relative 10-mer count
106 | CCCCCCACAC | 0.00671 relative 10-mer count
107 | AAGCATACCC | 0.0243 relative 10-mer count
108 | CTCCACCCCC | 0.00467 relative 10-mer count
109 | CGCTTCTTTC | 0.0018 relative 10-mer count
110 | CACCCACCCA | 0.00503 relative 10-mer count
111 | CCCCGCGCCC | 0.00228 relative 10-mer count
112 | CCCTCCCCGC | 0.00995 relative 10-mer count
113 | ACCCCACCAC | 0.00407 relative 10-mer count
114 | AAAAAGCAGA | 0.0852 relative 10-mer count
115 | AGAAAGAAGC | 0.00216 relative 10-mer count
116 | CCCCACCGCC | 0.00635 relative 10-mer count
117 | ACCCACCCCT | 0.00324 relative 10-mer count
118 | CCGCCGCCCC | 0.00168 relative 10-mer count
119 | AGGGCGGGGG | 0.00276 relative 10-mer count
120 | CCACCAACCC | 0.00491 relative 10-mer count
